Assay results: PubChem BioAssay AID1508622 (National Center for Advancing Translational Sciences (NCATS), 2021)
Some structures have more than one record in an assay (separate samples or runs), and their calls can disagree. The source made the active and inactive calls. Entries that show only a call come without a potency. Calls come from the whole dose curve; as a rule, active = well fitted activation curve with a large enough effect; inconclusive = small, poorly fitted or top-dose-only effect; inactive = no such curve, though single readings can be large or run the other way.

Experiment: Confirmatory qHTS for Identification of Small Molecule Activators of Huntingtin-Antisense Promoter Activity
Procedure, shortened: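 HEK293 luciferase reporter cells, 2,500/well, cultured 24 h, then exposed to compounds at up to 57.5 uM final for 24 h at 37C. Firefly luciferase luminescence read; normalized to vehicle (0%) and zero RLU (-100%).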
Potency is the fitted concentration of half-maximal effect.

SMILES | Potency
COc1cccc(N2CCN(C(=O)c3ccc4nc(N5CCC(C)CC5)sc4c3)CC2)c1 | inactive
O=C(Nc1ccc(Br)cc1)c1cc(S(=O)(=O)NC2CCCC2)ccc1F | inactive
CN(C)CCNC(=O)C1CCN(Cc2cc3ccccc3n2Cc2ccccc2)CC1 | inactive
Cc1cccc(NC(=O)Cc2ccc(-n3c(C)nc4cccnc43)cc2)c1C | inactive
CCN1C(=O)c2ccccc2Sc2ccc(NC(=O)Nc3cccc([N+](=O)[O-])c3C)cc21 | inactive
COc1ccc(-c2nnc(C3CCN(C(=O)c4ccccc4F)CC3)o2)cc1 | inactive
O=C(Nc1ccc2c(c1)CCCN2C(=O)c1cccs1)c1cccc(C(F)(F)F)c1 | inactive
Cc1ccc(-c2onc(C)c2C)cc1S(=O)(=O)N1CCC(C)CC1 | inactive
Cn1c(=O)c2sccc2n2c(CCCC(=O)Nc3ccc(Oc4ccc(Cl)cc4)cc3)nnc12 | inactive
CCc1ccc(NC(=O)C2CCCN2S(=O)(=O)c2ccc3c(c2)CCCC(=O)N3)cc1 (stereo not drawn) | inactive
Cc1cccc(N2CCN(S(=O)(=O)c3ccc(F)c(C(=O)Nc4cccc(Cl)c4C)c3)CC2C)c1 (stereo not drawn) | inactive
Cc1ccc(-c2ncn(-c3ccc(Nc4nccc(-c5cccc(N6CCOCC6)c5)n4)cc3)n2)cn1 | inactive
COc1ccc(OC)c(-c2nnc3ccc(-c4ccc(OC)c(O[C@@H]5CCOC5)c4)nn23)c1 | inactive
CC=C1NC(=O)[C@H]2CSSCCC=C[C@H](CC(=O)N[C@H](C(C)C)C(=O)N2)OC(=O)[C@H](C(C)C)NC1=O | inactive
Cc1cc(C)c(NS(=O)(=O)c2ccc(-c3cnc(C4CC4)o3)cc2)c(C)c1 | inactive
Cc1ccc(NCc2cccn2-c2nnc(N3CCC(C(=O)NCCC(C)C)CC3)s2)cc1 | inactive
CCC(=O)N1CCCc2cc(S(=O)(=O)N3CCC(C(=O)Nc4ccc(F)c(F)c4)CC3)ccc21 | inactive
Cc1ccc(CCNC(=O)c2cc3c(s2)-c2ccccc2OC3)cc1 | inactive
Cc1cccc(Cn2c(SCc3ccc(C(=O)N4CCC(C)CC4)cc3)nc3ccncc32)c1 | inactive
CCn1cc(C(=O)N2CCN(c3ccc(C)cc3)C(C)C2)c(=O)c2cc(S(=O)(=O)N3CCCC3)ccc21 (stereo not drawn) | inactive
CCOc1ccc(CCNC(=O)C(CC(C)C)N2Cc3ccccc3C2=O)cc1OCC (stereo not drawn) | inactive
Cc1ccc2onc(CC(=O)Nc3cccc(C(F)(F)F)c3)c2c1 | inactive
CCCCOc1ccc(CNC(=O)c2ccc(NC(=O)N3CCSc4ncccc43)cc2)cc1 | inactive
Cc1ccc(N2C(=O)C(CC(=O)Nc3ccccc3)N(CCC3=CCCCC3)C2=O)cc1 (stereo not drawn) | 6.75 µM (active)

SMILES | Potency
CCOc1ccc(-c2nc(CSCC(=O)NCCc3ccccc3)c(C)o2)cc1 | inactive
CCOc1ccc(CCNC(=O)CSCc2nc(-c3cccc(C)c3)oc2C)cc1OCC | inactive
O=C(NCC(c1ccccc1)c1ccccc1)c1nn(-c2ccccc2F)nc1CO | inactive
Cc1ccccc1Nc1sc(C(=O)c2ccc(F)cc2)c(N)c1C(=O)NCCc1ccccc1 | inactive
CCOc1ccc(S(=O)(=O)NCCc2sc3nc(-c4ccc(F)cc4)nn3c2C)cc1 | inactive
CC1Cc2cc(S(=O)(=O)N(Cc3ccccc3)C(C)C)ccc2N1C(=O)C1CCC1 (stereo not drawn) | inactive
CCc1ccc(NC(=O)Nc2cn(C)c(=O)c3ccccc23)cc1 | inactive
COc1cc(CN(C(=O)COc2ccc(C)cc2)c2ccccn2)cc(OC)c1OC | inactive
Cc1ccc(NC(=O)c2c(NC(=O)C(F)(F)F)sc3c2CCCCC3)cc1 | inactive
CCOc1ccccc1CNC(=O)c1ccc2nc(Cc3ccc(OC)cc3)oc2c1 | inactive
COc1ccc(-c2ccc3ncc4c(c3c2)n(-c2ccc(N3CCNCC3)c(C(F)(F)F)c2)c(=O)n4C)cn1 | inactive
COc1ccc(-c2noc(N3CCN(c4ccc(C)cc4)C(C)C3)n2)cc1OC (stereo not drawn) | inactive
O=S(=O)(Nc1ccc(F)c(C(F)(F)F)c1)c1ccc(N2CCCCS2(=O)=O)cc1 | inactive
Cc1ccc(S(=O)(=O)NCCc2csc(-c3ccc(Cl)cc3)n2)cc1 | inactive
CCCCc1nc2cc(C=CC(=O)NO)ccc2n1CCN(CC)CC | 8.49 µM (active)
CCCc1cc(N2CCN(c3ccccc3)CC2)n2cnnc2n1 | inactive
COC(=O)c1c(C)oc2ccc(N(C(=O)c3ccncc3)S(=O)(=O)c3ccc(OC)cc3)cc12 | inactive
Cc1cc(OCC(=O)N2CCC(c3nc4ccccc4s3)CC2)ccc1Cl | inactive
COc1ccc(C)cc1NS(=O)(=O)c1ccc(-c2cnc(C3CC3)o2)cc1 | inactive
CCc1c(C)nc2nncn2c1NCc1ccc(OC)cc1 | inactive
COc1cc(Cn2c(=O)oc3ccc(C)cc32)ccc1OCCC(C)C | inactive
COc1ccc(C)cc1NC(=O)CN1CCCN(S(=O)(=O)c2ccc(Br)cc2)CC1 | inactive
COc1cc(C[C@@H](CO)[C@H](CO)Cc2ccc(O)c(OC)c2)ccc1O | inactive
COc1cccc(NS(=O)(=O)c2ccc3[nH]cc(C(=O)NCCc4ccc(C)cc4)c(=O)c3c2)c1 | inactive

SMILES | Potency
COc1ccccc1N=c1scc(-c2ccc(S(=O)(=O)N3CCCC3)cc2)n1C | inactive
CCOc1ccccc1NS(=O)(=O)c1ccc2c(c1)CC(C)N2C(=O)C1CC1 (stereo not drawn) | inactive
Cc1ccc(Cn2c(SCc3ccc(C(=O)NC4CCCC4)cc3)nc3ccncc32)cc1 | inactive
O=C(c1ccc2c(c1)CCN2S(=O)(=O)c1ccc(Cl)cc1)N1CCN(c2ccc(F)cc2)CC1 | inactive
CCC1CCCCN1C(=O)CSc1nc(-c2ccc(OC)c(OC)c2)cc(C(F)(F)F)n1 (stereo not drawn) | inactive
COc1ccccc1N1CCN(C(=O)C2CCCN(S(=O)(=O)c3ccc4c(c3)CCCN4C(C)=O)C2)CC1 (stereo not drawn) | inactive
Cc1cccc(-c2nc(SCC(=O)Nc3ccc4c(c3)OCO4)c(-c3ccccc3)[nH]2)c1 | inactive
CCc1ccc(CNC(=O)c2cccc(-n3c(C)nc4cccnc43)c2)cc1 | inactive
Cc1cc(NC(=O)c2cc(-c3ccc(Cl)cc3)on2)nn1Cc1ccc(Cl)cc1 | inactive
COc1ccc(-c2noc(CSc3nc4ccccc4[nH]3)n2)cc1OC | inactive
Cn1cnc(=N)c2[nH]cnc21 | inactive
CSc1cccc(NC(=O)C2CCN(C(=O)c3cnn(-c4ccccc4)c3-n3cccc3)CC2)c1 | inactive
CC(C)c1ccc(NC(=O)c2ccc(F)c(S(=O)(=O)N3CCCCCC3)c2)cc1 | inactive
O=C(CCCCCCC(=O)Nc1ccccc1)NO | 19 µM (active) and inactive
Cc1ccc(CN2CCSc3ccc(C(=O)NCC(C)c4ccccc4)cc32)cc1 (stereo not drawn) | inactive
Cc1ccc(C(=O)N2CCc3cc(CNC(=O)CSc4ccccc4)ccc32)cc1 | inactive
CCOC(=O)c1ccc(C#Cc2ccc3c(c2)C(C)(C)CCS3)nc1 | inactive
CCc1ccc(NC(=O)c2ccc(F)c(S(=O)(=O)N3CCc4ccccc4C3)c2)cc1 | inactive
Cc1cccc(CN2C(=O)N(c3ccc(C(C)C)cc3)S(=O)(=O)c3ccccc32)c1 | inactive
COc1cc(Br)c(C2CC(=O)Nc3cc4c(cc32)OCCO4)cc1OC (stereo not drawn) | inactive
COc1ccc(CCNC(=O)c2ccc3nc(Cc4ccccc4)oc3c2)cc1OC | inactive
CC(C)[C@H](C(=O)Nc1ccc(C(=O)NO)cc1)c1ccccc1 | 1.9 µM (active)
Cc1ccc(C)c(N2CCN(C(=O)c3nn(C)c4c3CS(=O)(=O)c3ccccc3-4)CC2)c1 | inactive
COc1ccc(-c2onc(C)c2C)cc1S(=O)(=O)N1CCc2ccccc21 | inactive

SMILES | Potency
COc1ccccc1C(=O)Nc1nnc(SCc2cc(=O)c3ccccc3[nH]2)s1 | inactive
CCc1cccc(C)c1NC(=O)CCCN1C(=O)C(c2ccccc2)Oc2cccnc21 (stereo not drawn) | inactive
Cc1ccc(Cl)cc1-n1ncc2c(N3CCC(C)CC3)ncnc21 | inactive
CCn1c(CN2CCCCC2)nc2cc(NC(=O)c3ccc([N+](=O)[O-])cc3)ccc21 | inactive
Cc1ccc(N(C)C(=O)Cn2cnc3onc(-c4ccc(F)cc4)c3c2=O)cc1C | inactive
COc1ccc(N2CCN(C(CNC(=O)C(=O)NCc3ccc(C)cc3)c3cccnc3)CC2)cc1 (stereo not drawn) | inactive
Cc1ccc(CSc2ncc(Cl)c(C(=O)NCCc3ccc(S(N)(=O)=O)cc3)n2)cc1 | inactive
CCOc1ccc(CN2CCc3nc(N4CCN(c5ccccn5)CC4)ncc3C2)cc1OC | inactive
Cc1cccc(-c2nc(CSCC(=O)N3CCN(c4ccccc4)CC3)c(C)o2)c1 | inactive
COc1ccc(NS(=O)(=O)c2ccc3c(c2)CCN3C(=O)C2CC2)cc1OC | inactive
CCc1cccc(C)c1NC(=O)Cn1cc2c(n1)CCCC2 | inactive
CCN(CC)c1ccc(NC(=O)c2sc3nc(-c4ccccc4)cn3c2C)cc1 | inactive
CC(=O)c1ccc(N2CCN(c3ncnc4onc(C)c34)CC2)cc1 | inactive
O=C(Nc1ccc(Oc2ccccc2)cc1)C1CCN(S(=O)(=O)c2ccccc2)CC1 | inactive
O=C(Nc1ccc(F)cc1)C1CCN(S(=O)(=O)c2ccc3c(c2)CCCN3C(=O)C2CCC2)CC1 | inactive
CCS(=O)(=O)N1CC(CC#N)(n2cc(-c3ncnc4[nH]ccc34)cn2)C1 | 30.1 µM (active)
COc1ccc(CNC(=O)Nc2ccc3c(c2)N(C)C(=O)c2ccccc2S3)cc1OC | inactive
COc1ccccc1NC(=O)CSc1nnc(NC(=O)Nc2ccc(C)cc2)s1 | inactive
COc1ccc(CCNC(=O)c2ccc3c(c2)CCN3S(=O)(=O)c2ccc(C)cc2)cc1OC | inactive
O=C(NCC(c1ccc2c(c1)OCO2)N1CCN(c2ccc(F)cc2)CC1)c1cccc([N+](=O)[O-])c1 (stereo not drawn) | inactive
CCOc1ccc(CCNC(=O)c2cccc(-n3c(C)nc4cccnc43)c2)cc1 | inactive
